Hits are enriched below; roughly 12% of the tested compounds scored in any of these assays.
G9a inh = G9a (human) methyltransferase inhibition; G9a H3K9 monomethylation, AlphaScreen, 2 h; 350,000 tested, 8.8% active; Potency, µM (highest dose often 102 µM), for the others: top-dose activity, negative = inhibition, most hits filed as inhibitors; AID 504332; note: % is set by controls: 0 for no effect and ±100 for the full control effect; nearly all actives have a fitted effect of over 75% in size
Target sequence (Q96KQ7 913-1193 limits assumed): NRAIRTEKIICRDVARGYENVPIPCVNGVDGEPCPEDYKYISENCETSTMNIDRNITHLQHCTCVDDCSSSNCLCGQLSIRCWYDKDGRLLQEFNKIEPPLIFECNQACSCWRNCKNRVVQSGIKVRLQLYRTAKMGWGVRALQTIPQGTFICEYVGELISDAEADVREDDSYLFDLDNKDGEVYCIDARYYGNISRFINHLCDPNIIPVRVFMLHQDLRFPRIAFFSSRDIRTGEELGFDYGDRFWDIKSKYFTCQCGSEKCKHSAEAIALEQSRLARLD
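Quantitative HTS format: methyltransferase activity on a biotin-tagged H3K9 peptide is measured by AlphaScreen, using a rabbit anti-monomethyl-H3K9 antibody with streptavidin donor and anti-IgG acceptor beads. Final levels are 20 nM enzyme, 500 nM peptide, 20 uM SAM; 2 h RT.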
Sfp PPTase inh = inhibitors of Bacillus subtilis Sfp phosphopantetheinyl transferase | Q9F4F7 | Biochemical Sfp PPTase activity, qHTS | Potency, µM, inactives show largest response in the series, negative = inhibition, hits mostly inhibitors | 310,000 tested, 3.5% active;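 note: the enzyme is Sfp with the accession as filed and its product quenches rhodamine fluorescence; 0% = enzyme reaction without inhibitor and -100% = no enzyme wells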
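Sfp 15 nM + cpd, 15 min RT; start w/ rhodamine-CoA 5 uM, BHQ-2-YbbR 12.5 uM (final); 50 mM Hepes pH 7.6, 10 mM MgCl2, 0.01% NP-40, 0.01% BSA; read 525/598 nm at 0 and 30 min.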
L3MBTL1 inh = L3MBTL1 (human) inhibition | Q9Y468 | 230,000 tested, 0.66% active | AlphaScreen L3MBTL1–H3K9me1 peptide binding | AID 485360 | Potency, µM (highest dose often 57.1 µM), for inactives: top-dose activity, negative = inhibition, actives largely listed as inhibitors; note: % is set by controls: 0 for no effect and ±100 for the full control effect; nearly all actives have a fitted effect of over 60% in size
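Read-out is AlphaScreen signal from streptavidin donor and nickel chelate acceptor beads (10 ug/mL final each) bridging L3MBTL1 (50 nM) and biotinylated K9-monomethylated H3(1-15) peptide (75 nM), after 30 min compound exposure at room temperature.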
HP1b chromo inh = blocks HP1-beta chromodomain binding to methylated histone tails. P83916. AlphaScreen HP1-beta / biotin-H3K9me3 peptide binding. Potency, µM (highest dose often 114 µM), for inactives: at the highest dose activity change, negative = inhibition, usual class: inhibitors. 390,000 tested, 0.56% active. AID 540317; note: nearly all actives have a fitted effect of over 70% in size
Target sequence (P83916 whole entry, looked up): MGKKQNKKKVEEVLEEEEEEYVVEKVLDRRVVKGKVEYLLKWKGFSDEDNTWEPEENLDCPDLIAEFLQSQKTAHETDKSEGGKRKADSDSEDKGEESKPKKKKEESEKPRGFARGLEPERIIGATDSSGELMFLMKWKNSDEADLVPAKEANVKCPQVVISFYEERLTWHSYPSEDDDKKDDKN
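HP1-beta protein (50 nM final) preincubated 30 min at room temperature with biotinylated H3(1-18)K9me3 peptide (50 nM) in PBS pH 7.4, 0.01% Tween-20, then compound added for 30 min. AlphaScreen streptavidin donor/nickel chelate acceptor beads (10 ug/mL final), 30 min dark, luminescence read.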
BAZ2B inh = inhibitors of human BAZ2B bromodomain | Q9UIF8 | AlphaScreen BAZ2B-H3K14Ac peptide displacement | Potency, µM (titrated, usually from 114 µM), inactives show at the highest dose activity change, negative = inhibition, actives largely listed as inhibitors | 360,000 tested, 4.4% active; note: % is set by controls: 0 for no effect and ±100 for the full control effect; nearly all actives have a fitted effect of over 60% in size
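BAZ2B (50 nM) with biotin-H3(5-23)K14Ac peptide (50 nM) in PBS pH 7.4, 0.01% Tween-20, preformed 30 min, then compound 30 min at room temperature; top concentration 110uM. AlphaScreen streptavidin donor/nickel chelate acceptor beads (10 ug/mL final), 20 min dark, signal read.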
JMJD2A Tudor inh = blocks the human JMJD2A Tudor domain. O75164. AlphaScreen JMJD2A-Tudor / H3K4me3 peptide binding. Potency, µM (titrated, usually from 114 µM), for inactives: top-dose activity change, negative = inhibition, actives largely listed as inhibitors. 390,000 tested, 4.4% active. AID 504339; note: % is set by controls: 0 for no effect and ±100 for the full control effect; nearly all actives have a fitted effect of over 50% in size
An asterisk follows results filed as active; ? = inconclusive; · = no result given; [ ] = dose if it differs, or a comment. Calls come from the whole dose curve; as a rule, active = well fitted curve in the direction sought with a large enough effect; inconclusive = small, poorly fitted or top-dose-only effect, or another doubt; inactive = no such curve, though single readings can be large; an effect the other way counts as inactive or inconclusive. Potency is the fitted concentration of half-maximal effect.

SMILES | G9a inh | Sfp PPTase inh | L3MBTL1 inh | HP1b chromo inh | BAZ2B inh | JMJD2A Tudor inh
Cn1nnc(NC(=O)c2cccs2)n1 | 7% | 9% | 14% | 13% | 5% | -13%
O=C(CNC(=O)c1ccc(F)cc1)N/N=C/c1cc(Br)ccc1OC(=O)/C=C/c1ccco1 | 23%[59 µM] | 25µM* | · | 35% | -7% | -7%[11.4 µM]
CCCOC(=O)Nc1ccc(N2CCCCC2)cc1 | 8.9µM* | -17% | · | -30% | 71µM* | ?
O=C(c1ccco1)[C@@H]1[C@@H]2C(=O)N(c3ccc(F)cc3)C(=O)[C@@H]2[C@H]2C=Cc3ccccc3N21 | 6.3µM* | 50µM* | -13% | -26% | -37% | ?
CCOC(=O)[C@H]1[C@H]2COc3ccccc3[C@@H]2N2C(=O)c3c(C)cc(C)cc3NC(=O)[C@@]12C | -5%[2.33 µM] | · | -7% | 32% | -4% | -27%
O=C(COC(=O)COc1ccc(Cl)cc1Br)NC1CC1 | · | · | 1% | 36% | · | -1%
CCC(C)(C)n1nnnc1CN(Cc1cc2cc(OC)ccc2[nH]c1=O)C1CCCC1 | -5% | 12% | -3% | 7% | -2% | -33%
COc1ccccc1NC(=O)CN1CCN(CC(=O)Nc2ccc3c(c2)OCO3)CC1 | -18%[12.7 µM] | -21% | · | 21% | 10% | -20%
CCN1C(=O)/C(=C\N(C)C)NC1=S | -5%[59 µM] | 4% | 3% | 36% | -6% | -20%
CCN1CCN(c2ccc(S(=O)(=O)N3CCOCC3)cc2N)CC1 | · | · | -23% | 24% | · | 0%
CC1CN(Cc2ccc(C#N)cc2Cl)CC(C)O1 (configuration not stated) | 35µM* | 12% | 10% | 33% | -6% | ?
COc1ccc(S(=O)(=O)N2CCCCC2)cc1NC(=O)Cn1cnc2c1c(=O)n(C)c(=O)n2C | · | · | 4% | 15% | · | -7%
CCc1ccc(Nc2n[n+](-c3ccccc3)c(/C=C/c3ccccc3)s2)cc1 | 40µM* | 50µM* | -9% | · | 28µM* | ·
CCOC(=O)CSc1nnc2n(Cc3ccccc3)c(=O)c3c4c(sc3n12)CCC4 | 40µM* | 1% | 8% | -26% | 1% | -15%[11.4 µM]
Cc1ccc(NC(=O)CN2CCN(S(=O)(=O)c3ccc(C(C)C)cc3)CC2)cc1F | -28%[59 µM] | · | · | 28% | 2% | -22%
CCc1cc(SC#N)cc(CC)c1NC(=O)CCl | 50µM* | -9% | -10% | 46% | 2% | -2%
CC1CC2(CCCCC2)N2C(=O)C(=O)c3cccc1c32 (configuration not stated) | 71µM* | 6% | -15% | ? | ? | ?
CCCn1c(N)c(N(CCOC)C(=O)c2ccc([N+](=O)[O-])cc2Cl)c(=O)[nH]c1=O | 50µM* | 2% | · | 4% | 8% | -9%
O=C(Nc1ccccc1Cl)Nc1cccnc1Cl | 21%[59 µM] | 4% | · | 20% | -20% | -14%
COc1ccc(NC(=O)C2C3C=CC(O3)C2C(=O)O)cc1 (configuration not stated) | 40µM* | 12% | 2% | 25% | -1% | -18%
COCCC(=O)Nc1ccc2c(c1)CN(C(=O)c1ccc(CSC)o1)CC2 | 50µM* | 1% | -1% | 74% | 7% | -12%
